Source: PubChem BioAssay (National Center for Advancing Translational Sciences (NCATS))
Tau fluor counter: counter-screen for tau fibril formation inhibitors; tau K18 P301L Alexa594 fluorescence, heparin fibrillization; Potency, µM (series often up to 57.7 µM), for inactives: top-dose activity change, negative = decrease; 280,000 compounds, 0.93% hits; AID 1463; further: potency means the concentration at half of the fitted maximal effect; nearly all actives have a fitted effect of over 55% in size
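Human tau K18 P301L (15 uM unlabeled, 0.24 uM Alexa 594-labeled) in 100 mM sodium acetate pH 7 with 20 uM heparin, 6 hr at 37 C. ThT 30 uM added, 1 hr ambient; Alexa 594 FP and total fluorescence read at 555/632 nm.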
Coupling enz: counter-screen for Giardia aldolase inhibitors: coupling enzyme system; coupling enzyme system counterscreen, AmpLite Red fluorescence; activity change, negative = inhibition, % at 58.2 µM, hits read low; 290,000 compounds, 0.67% hits; in the data active means activity change below about -30%
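Compounds tested against the coupling enzymes alone at 57.5 uM final; readout was AmpLite Red fluorescence (525/598 nm) after 20 min at RT.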
Sfp inh: Sfp phosphopantetheinyl transferase inhibition | Biochemical Sfp PPTase activity, qHTS | 310,000 compounds, 3.5% hits | Q9F4F7 | Potency, µM, without a hit: largest response in the series, negative = inhibition, usual class: inhibitors;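 further: the enzyme is Sfp with the accession as filed and its product quenches rhodamine fluorescence; potency means the concentration at half of the fitted maximal effect; 0% = enzyme reaction without inhibitor and -100% = no enzyme wells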
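Fluorescence-quenching assay: 15 nM Sfp-PPTase preincubated 15 min at room temperature with compound, then 5 uM rhodamine-CoA and 12.5 uM BHQ-2-labelled YbbR peptide added. Fluorescence (ex 525/em 598 nm) read at start and after 30 min; difference gives rate.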
Tau FP inhib: blocks human tau fibril formation measured by polarization; K18 P301L tau heparin fibrillization, Alexa594 FP, 6 h; 280,000 compounds, 0.39% hits; Potency, µM (top dose mostly 57.7 µM), for the others: at the top dose activity, negative = inhibition, hits mostly inhibitors; P10636; further: potency means the concentration at half of the fitted maximal effect; nearly all actives have a fitted effect of over 55% in size
Target sequence (P10636 561-689 P618L limits assumed): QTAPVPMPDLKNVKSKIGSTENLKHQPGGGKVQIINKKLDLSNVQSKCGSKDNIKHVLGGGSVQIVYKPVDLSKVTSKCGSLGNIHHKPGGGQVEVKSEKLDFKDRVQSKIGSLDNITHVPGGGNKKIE
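Read-out: fluorescence polarization of Alexa 594-labeled tau (0.24 uM), 555 nm excitation, 632 nm emission. Mixtures held 15 uM unlabeled K18 P301L, compound and 20 uM heparin, pH 7 acetate buffer, incubated 6 hr at 37 C.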
Tau fibril ThT: inhibitors of human tau fibril formation, thioflavin T binding | P10636 | recombinant tau K18 P301L (four-repeat tau fragment), heparin-induced fibrillization, ThT fluorescence | Potency, µM (titrated, usually from 57.4 µM), for inactives: at the top dose activity, negative = inhibition, usual class: inhibitors | 270,000 compounds, 2.1% hits | AID 1460; further: potency means the concentration at half of the fitted maximal effect; nearly all actives have a fitted effect of over 55% in size
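Heparin-induced fibrillization of the P301L-mutant K18 repeat-domain fragment of human tau was followed by ThT binding in quantitative high-throughput format.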
An asterisk follows results filed as active; [ ] = another dose, or the depositor's remark. A selection: hits, their analogues and other compounds. The true share with any hit is near 5.2%. Unless noted, the call rests on the fitted dose curve; in most records, active means well fitted curve in the direction sought with a large enough effect; inconclusive means small, poorly fitted or top-dose-only effect, or another doubt; inactive means no such curve, though single readings can be large; an effect the other way counts as inactive or inconclusive. Unless noted, on the % scale 0 is the no-effect control and ±100 the full control effect.

What do the screens show for `COc1ccc2nc(NC(=O)c3cc(=O)c4ccccc4o3)sc2c1`?
Tau fluor counter: -22%; Tau FP inhib: -9%; Tau fibril ThT: 0.89µM*

How did O=C(O)C1CSC2(CCN(Cc3ccccc3)CC2)N1 (stereo not drawn) do in these assays?
Tau fluor counter: -2%; Coupling enz: 0; Sfp inh: 50µM*; Tau FP inhib: -1%; Tau fibril ThT: -10%

Results for O=C(Cc1cccs1)N1CCN(c2ccc([N+](=O)[O-])cc2)CC1 ?
Tau fluor counter: -17%; Coupling enz: 4; Sfp inh: 17%; Tau FP inhib: -2%; Tau fibril ThT: 3.5µM*

Results for O=c1[nH]c2ccccc2c(O)c1O ?
Tau fluor counter: -23%; Coupling enz: -73*; Sfp inh: 0.32µM*; Tau FP inhib: 7.1µM*; Tau fibril ThT: 3.2µM*

Results for CCNC(=S)Nc1c(C)n(C)n(-c2ccccc2)c1=O ?
Tau fluor counter: -8%; Coupling enz: 1; Sfp inh: -1%; Tau FP inhib: 3%; Tau fibril ThT: -8%

Results for Cc1cc(C(=O)N/N=C/c2ccccn2)n[nH]1 ?
Tau fluor counter: 2%; Coupling enz: 2; Sfp inh: 40µM*; Tau FP inhib: -1%; Tau fibril ThT: -4%

Results for COC1CCN(C(=O)c2ccc3oc(Cc4ccc(Cl)cc4)nc3c2)CC1 ?
Coupling enz: 0; Sfp inh: 20%

What do the screens show for `Cc1ccc(C)c(-c2cc(C(=O)NC3CC3)c3ccccc3n2)c1`?
Sfp inh: -5%

What do the screens show for `COc1cccc(CNS(=O)(=O)c2ccc(S(=O)(=O)N3CCCC3)cc2)c1`?
Tau fluor counter: 4%; Coupling enz: -53*; Sfp inh: 10µM*; Tau FP inhib: 10%; Tau fibril ThT: 0%

Results for CCOc1ccc(NC(=O)Cn2c(=O)c(CNc3ccc(OC)cc3)cc3ccc(OC)cc32)cc1 ?
Tau fluor counter: 20µM*[quencher]; Tau FP inhib: inconclusive; Tau fibril ThT: inconclusive

Results for Cc1oc(-c2ccc(C(=O)Nc3cc(F)ccc3F)cc2)nc1COc1ccccc1 ?
Tau fluor counter: -2%; Tau FP inhib: -9%; Tau fibril ThT: 5%

Results for CCN(CC)S(=O)(=O)c1ccc(NC(=O)NCc2noc3ccc(C)cc23)cc1 ?
Tau fluor counter: 13µM*[quencher]; Tau FP inhib: 14µM*; Tau fibril ThT: 8%

Results for CCOC(=O)CN1C(=O)C(O)(c2c(C)[nH]c3ccccc23)c2ccccc21 (stereo not drawn) ?
Tau fluor counter: -30%; Coupling enz: -30*; Sfp inh: -2%; Tau FP inhib: 16%; Tau fibril ThT: inconclusive

How did Cc1ccc(-c2nc3ccccc3c(=O)n2NC(=O)c2cccs2)cc1 do in these assays?
Tau fluor counter: 10%; Coupling enz: 2; Sfp inh: -11%; Tau FP inhib: 0%; Tau fibril ThT: 7%

Results for COc1cccc2c1cc1c(=O)n(CC(=O)N3CCN(c4cccc(C(F)(F)F)c4)CC3)nc(C)n12 ?
Tau fluor counter: -5%; Tau FP inhib: -9%; Tau fibril ThT: 4%

How did CC1(OC(=O)C2CCCC2)C(=O)C=C2C=C(c3ccsc3)N(Cc3ccc4c(c3)OCO4)C=C2C1=O (stereo not drawn) do in these assays?
Tau fluor counter: -3%[11.6 µM]; Coupling enz: -7; Sfp inh: -17%; Tau FP inhib: 8%[11.6 µM]; Tau fibril ThT: inconclusive

How did CN(C)c1nc(=NCc2ccco2)ss1 do in these assays?
Tau fluor counter: -13%; Coupling enz: -56*; Sfp inh: 0.5µM*; Tau FP inhib: 14µM*; Tau fibril ThT: 8.9µM*

How did COc1ccc(-c2nn(C)c3sc(C(=O)N4CCN(c5cccc(Cl)c5)CC4)cc23)cc1OC do in these assays?
Tau fluor counter: -10%; Tau FP inhib: 4%; Tau fibril ThT: -8%

What do the screens show for `COc1ccc(/C=C/N(CCc2ccc(OC)c(OC)c2)C(=O)C(F)(F)F)cc1`?
Tau fluor counter: -18%[11.6 µM]; Coupling enz: 0; Sfp inh: 11%; Tau FP inhib: 0%[11.6 µM]; Tau fibril ThT: -8%[11.5 µM]

What do the screens show for `Cn1c(=O)[nH]c(=O)c2c1[nH]c(=S)n2CCCc1ccccc1`?
Coupling enz: 1; Sfp inh: 14µM*

How did O=C(NCc1ccccc1)C1CCN(C(=O)c2cnn(-c3ccccc3)c2-n2cccc2)CC1 do in these assays?
Tau fluor counter: -17%; Tau FP inhib: 2%; Tau fibril ThT: -7%

What do the screens show for `Cc1cccc(OCCCOc2cccc3cccnc23)c1C`?
Tau fluor counter: -9%; Sfp inh: 79µM*; Tau FP inhib: 2%; Tau fibril ThT: inconclusive

What do the screens show for `CC(C)CN=Cc1c(O)c([N+](=O)[O-])cc2oc3c(c12)CCCC3`?
Tau fluor counter: inconclusive; Coupling enz: -32*; Sfp inh: -15%; Tau FP inhib: inconclusive; Tau fibril ThT: 4.5µM*

How did Cc1ccc(C)c(-n2nnc(-c3nc(-c4ccccc4C)no3)c2C)c1 do in these assays?
Tau fluor counter: -10%; Tau FP inhib: -1%; Tau fibril ThT: 2%

How did COC(=O)c1ccc(C2Nc3ccc(/C(C)=N/NC(=O)C(OC)c4ccccc4)cc3C3C=CCC32)cc1 (stereo not drawn) do in these assays?
Tau fluor counter: -24%; Sfp inh: inconclusive; Tau FP inhib: -6%; Tau fibril ThT: inconclusive

How did O=C(Nc1cccnc1)c1cn(-c2ccccc2)nc1-c1cccs1 do in these assays?
Tau fluor counter: 18µM*[quencher]; Coupling enz: -1; Sfp inh: 13%; Tau FP inhib: 28µM*; Tau fibril ThT: 7%

How did CC(=O)C1=C(C)NC(SCC(=O)c2ccc(Cl)cc2)=C(C#N)C1c1ccco1 (stereo not drawn) do in these assays?
Tau fluor counter: inconclusive; Coupling enz: -15; Sfp inh: 50µM*; Tau FP inhib: 13%; Tau fibril ThT: inconclusive

What do the screens show for `Nc1ncnc(N2CCOCC2)c1N`?
Tau fluor counter: 1%; Coupling enz: 0; Sfp inh: 8%; Tau FP inhib: -5%; Tau fibril ThT: -5%

What do the screens show for `O=Cc1ccc(-c2ccccc2OC(F)(F)F)o1`?
Tau fluor counter: -9%; Coupling enz: -1; Sfp inh: 4%; Tau FP inhib: -6%; Tau fibril ThT: -7%

What do the screens show for `CCN1CCN(c2c(/C=C3\SC(=S)N(Cc4ccco4)C3=O)c(C)c(C#N)c(=O)n2C)CC1`?
Tau fluor counter: inconclusive; Coupling enz: -12; Sfp inh: 25µM*; Tau FP inhib: -17%

What do the screens show for `CCCCN(C)c1nc2c(S(=O)(=O)c3ccc(CC)cc3)nnn2c2ccc(Cl)cc12`?
Tau fluor counter: -14%; Tau FP inhib: -10%; Tau fibril ThT: -2%

How did Oc1ccc(NCc2ccccc2OCc2ccc(Cl)cc2)cc1 do in these assays?
Tau fluor counter: inconclusive; Tau FP inhib: -15%; Tau fibril ThT: 14µM*
